According to PubChem BioAssay (NCATS):
Inconclusive results are not listed. Active and inactive are the calls of the source. The call rests on the fitted dose curve; in most records, active means well fitted curve in the direction sought with a large enough effect; inconclusive means small, poorly fitted or top-dose-only effect, or another doubt; inactive means no such curve, though single readings can be large; an effect the other way counts as inactive or inconclusive.

Experiments:
[1] = molecular target: Aldehyde dehydrogenase, mitochondrial (Homo sapiens) (UniProt P05091); assay: qHTS for Inhibitors of the Aldehyde Dehydrogenase Family (ALDH2) Primary screen (AID 2061308); further: nearly all actives have a fitted effect of over 55% in size
[2] = molecular target: Retinaldehyde dehydrogenase 3 (Homo sapiens) (UniProt P47895); assay: qHTS for Inhibitors of the Aldehyde Dehydrogenase Family (ALDH1A3) Validation screen (AID 2061312); further: nearly all actives have a fitted effect of over 45% in size
[3] = molecular target: Retinaldehyde dehydrogenase 3 (Homo sapiens) (UniProt P47895); assay: qHTS for Inhibitors of the Aldehyde Dehydrogenase Family (ALDH1A3) Primary screen (AID 2061315)

Measured: Potency

Cc1ccc(O)cc1Nc1ccnc(Nc2cccc(C(N)=O)c2)n1
inactive: [1] | [2] | [3]

Cc1cn(-c2cc(NC(=O)c3ccc(C)c(Nc4nccc(-c5cnccn5)n4)c3)cc(C(F)(F)F)c2)cn1
inactive: [1] | [2] | [3]

C[C@@H]1C[C@H]2[C@@H]3C[C@H](F)C4=CC(=O)C=C[C@]4(C)[C@@]3(F)[C@@H](O)C[C@]2(C)[C@@]1(O)C(=O)CO
inactive: [1] | [2] | [3]

CC(C)[C@@](C)(O)[C@@H]1CN(c2nc(-c3[nH]nc4ncccc34)c(F)cc2Cl)CCN1
inactive: [1] | [2] | [3]

C[C@H]1[C@H](C)C[C@@H](C(=O)O)C2CC[C@]3(C)C(=CC[C@@H]4[C@@]5(C)CC[C@H](O)C(C)(C)[C@@H]5CC[C@]43C)[C@@H]21 (stereo not given in full)
inactive: [1] | [2] | [3]

CCN(Cc1ccccc1)C(=O)Cn1c(=O)n(C)c2cnc(-c3ccccc3)nc21
inactive: [1] | [2] | [3]

Cc1nc(Nc2cnn(C3CCNCC3)c2)nc2c1N(C)C(=O)c1cc3ccccc3cc1N2C
inactive: [1] | [2] | [3]

O=C(NCc1nc2ccccc2c(=O)n1-c1ccc(F)cc1)Nc1ccc(Cl)c(C(F)(F)F)c1
inactive: [1] | [2] | [3]

COc1ccc2nc(-c3cc(OC)c(OC)c(OC)c3)cc(C(=O)NCC(=O)Nc3ccc(C(C)=O)cc3)c2c1
inactive: [1] | [2] | [3]

Cc1ccc(C(=O)N(CCCN)C(c2oc3cc(Cl)ccc3c(=O)c2Cc2ccccc2)C(C)C)cc1 (stereo not given)
inactive: [1] | [2] | [3]

C=CS(=O)(=O)NC1CCN(C(=O)CNc2cc(I)c(Cl)cc2OC)CC1
inactive: [1] | [2] | [3]

COc1cc2c(cc1-c1c(C)noc1C)ncc1[nH]c(=O)n(C(C)c3ccccn3)c12 (stereo not given)
inactive: [1] | [2] | [3]

CC(=O)OC12COC1CC(O)C1(C)C(=O)C(O)C3=C(C)C(OC(=O)C(O)C(NC(=O)OC(C)(C)C)c4ccccc4)CC(O)(C(OC(=O)c4ccccc4)C21)C3(C)C (stereo not given)
inactive: [1] | [2] | [3]

CC(C)(C(=O)NCC(F)(F)C(F)(F)F)C(=O)NC1C(=O)Nc2ccccc2-c2ccccc21 (stereo not given)
inactive: [1] | [2] | [3]

C=C[C@H]1CN2CC[C@H]1C[C@H]2[C@H](O)c1ccnc2ccc(OC)cc12
inactive: [1] | [2] | [3]

CN(C)CC(=O)Nc1ccc2[nH]c(=O)c3ccccc3c2c1
inactive: [1] | [2] | [3]

CN(c1ccccc1CNc1nc(Nc2ccc3c(c2)CC(=O)N3)ncc1C(F)(F)F)S(C)(=O)=O
inactive: [1] | [2] | [3]

CN(C)C(CCOc1cccc2ccccc12)c1ccccc1 (stereo not given)
inactive: [1] | [2] | [3]

NC(=O)N1CCC(CC(=O)N2CCC(C3c4ncc(Br)cc4CCc4cc(Cl)cc(Br)c43)CC2)CC1 (stereo not given)
inactive: [1] | [2] | [3]

CC[C@H]1OC(=O)[C@H](C)[C@@H](O[C@H]2C[C@@](C)(OC)[C@@H](O)[C@H](C)O2)[C@H](C)[C@@H](O[C@@H]2O[C@H](C)C[C@H](N(C)C)[C@H]2O)[C@](C)(O)C[C@@H](C)C(=O)[C@H](C)[C@H]2OC(=O)O[C@@]21C
inactive: [1] | [2] | [3]
